# Results from PubChem BioAssay (Tox21).
# Values joined by “and” are separate entries in the source; they are usually repeats but may differ in a detail not shown here. Equal entries are not always repeated. Inconclusive results are not listed. Values without a mark were called inactive. Active and inactive are the calls of the source. Calls follow the shape of the dose curve; as a rule, active = well fitted cell-killing curve with a large enough effect in the repeat runs; inconclusive = weak or mixed curves, or effect the other way; inactive = flat fitted curve, though single readings scatter.
# Experiment: qHTS assay to identify small molecule agonists of the estrogen receptor beta (ER-beta) signaling pathway - cell viability counter screen (AID 1259380); also: nearly all actives have a fitted effect of over 30% in size
# Conditions: ER-beta-bla HEK293T viability, CellTiter-Glo luminescence, 16 h; series mostly up to 92.4 µM; activity change, negative = cytotoxicity: at the top concentration
# Excerpt: National Center for Advancing Translational Sciences [NCATS]
# NIH Chemical Genomics Center [NCGC]
# U.S. Environmental Protection Agency [EPA]
# National Institutes of Environmental Health Sciences [NIEHS]
# National Toxicology Program [NTP]
# U.S. Food and Drug Administration [FDA]
# Estrogen receptor (ER), a nuclear hormone receptor, plays an important role in development, metabolic homeostasis and reproduction. Two subtypes of ER, ER-alpha and ER-beta, have similar expression patterns with some uniqueness in both types. Endocrine disrupting chemicals (EDCs) and their interactions with steroid hormone receptors like ER causes disruption of normal endocrine function. To identify the compounds that activate ER signaling, an ER beta-UAS-bla GripTite cell line (Life Technologies, Madison, WI, USA) containing a beta-lactamase reporter gene under the control of an UAS response element was used to screen Tox21 10K compound library. The cytotoxicity of the Tox21 compound library against the ER-beta-bla cell line was tested in parallel by measuring the cell viability using CellTiter-Glo assay in the same wells.
# Tox21 Assay Protocol Summary:
# ER-beta-UAS-bla HEK293T cells were dispensed at 2,000 cells/5 uL of assay medium containing 2% charcoal stripped FBS per well into black wall/clear-bottom 1536-well plates using a Multidrop Combi (ThermoFisher Scientific, Waltham, MA) dispenser. After the assay plates were incubated at a 37C and 5% CO2 for 6 hr, 23 nL of compounds dissolved in DMSO, positive controls or DMSO only was transferred to the assay plate by a Pintool station (Kalypsys, San Diego, CA). The plates were incubated at 37C and 5% CO2 for 16 hr. Then 1 uL of LiveBLAzerTM B/G FRET substrate was added using a BioRAPTR FRD (Flying Reagent Dispenser, Aurora Discovery, San Diego, CA) and then the plates were incubated at room temperature for 2 hours, and fluorescence intensity was measured by an Envision plate reader (PerkinElmer, Shelton, CT). For cell viability readout that measures cytotoxicity, 4 uL/well of CellTiter-Glo reagent was added into the assay plates using a FRD. After 30 min incubation at room temperature, the luminescence intensity in the plates was measured using a ViewLux (PerkinElmer) plate reader.
# % is scaled to controls: 0 for no effect and ±100 for the full control effect; potency is read from the fitted curve at half-maximal effect.
SMILES,"activity change, negative = cytotoxicity",Potency
CO[Si](C)(OC)OC,1.44%,
CCC(C)(C)C1CCC(O)CC1 (stereo not given),3.89%,
CCC(C)=O,0.634%,
CN(C)CCOC1=Cc2ccccc2Sc2ccc(Cl)cc21,,26.6 µM (active)
Nc1ccc(C(=O)OCCCOC(=O)c2ccc(N)cc2)cc1,,17.2 µM (active)
CCCCC1C(=O)N(c2ccccc2)N(c2ccc(O)cc2)C1=O (stereo not given),,23.7 µM (active)
CN1CCN(CCCN2c3ccccc3Sc3ccc(S(=O)(=O)N(C)C)cc32)CC1,,23.7 µM (active)
CSc1ccc(Oc2ccc(S(N)(=O)=O)cc2CN(C)C)cc1C,,38.6 µM (active)
CCOC(=O)C(C)Oc1ccc(Oc2nc3ccc(Cl)cc3o2)cc1 (stereo not given),-2.55%,
N#C/C(=C1\SCC(c2ccccc2Cl)S1)n1ccnc1 (stereo not given),3.2% [at 42.5 µM],
COC(=O)c1cc(S(N)(=O)=O)ccc1OC,13.1% [at 42.5 µM],
Fc1c(F)c(F)c(Br)c(F)c1F,7.74%,
OC/C(Br)=C(\Br)CO,-0.777%,
CNC(=S)NC,,13.7 µM (active)
CC(=O)N(c1onc(C)c1C)S(=O)(=O)c1ccc(N)cc1,0.228% [at 42.5 µM],
O=C(O)c1ccccc1NCCc1ccccc1,-2.73% [at 42.5 µM],
CCCCCCCCCCCC(=O)[O][Sn]([CH2]CCC)([CH2]CCC)[O]C(=O)CCCCCCCCCCC,-12.8% [at 42.5 µM],
Oc1cc(O)c(Cl)cc1Cl,3.97%,
CC[C@@H]([C@H](C)O)n1ncn(-c2ccc(N3CCN(c4ccc(OC[C@@H]5CO[C@@](Cn6cncn6)(c6ccc(F)cc6F)C5)cc4)CC3)cc2)c1=O,,4.22 µM (active)
OCCSc1ccccc1,,19.3 µM (active)

SMILES,"activity change, negative = cytotoxicity",Potency
C[C@]12CCC(=O)C=C1C=C[C@@H]1[C@@H]2CC[C@@]2(C)[C@H]1CC[C@@]21CCC(=O)O1,5.54% [at 42.5 µM],
CCCCC(CC)CNCC(CC)CCCC (stereo not given),0.173%,
C[N+]1(C)CCC(=C(c2ccccc2)c2ccccc2)CC1,11.8% [at 42.5 µM],
CC1=CC(O)CC(C)(C)C1 (stereo not given),4.96%,
Cc1cc(C(=C2C=CC(=Nc3ccc(S(=O)(=O)O)cc3S(=O)(=O)O)C=C2)c2ccc(Nc3ccc(S(=O)(=O)O)cc3)cc2)ccc1N,-0.369% [at 42.5 µM],
CCOC(=O)OCC,2.04%,
O=C(O)Cc1ccc(-c2ccccc2)cc1,-4.5% [at 42.5 µM],
CCc1cccc(N(C)C(N)=Nc2cccc3ccccc23)c1,,2.66 µM (active)
COc1cc2c(N3CCN(C(=O)Nc4ccc(OC(C)C)cc4)CC3)ncnc2cc1OCCCN1CCCCC1,,18.8 µM (active)
c1cnc2c(n1)CCCC2,0.444%,
CCCCC(=O)O[C@]1(C(=O)CO)[C@@H](C)C[C@H]2[C@@H]3CCC4=CC(=O)C=C[C@]4(C)[C@@]3(F)[C@@H](O)C[C@@]21C,,15.4 µM (active)
Cc1cc(S(=O)(=O)O)ccc1N=Nc1c(O)ccc2ccccc12,-1.68%,
NC(=O)N(O)[C@@H]1C=C[C@H](Oc2cccc(Oc3ccc(F)cc3)c2)C1,4.96%,
Nc1c(I)cc(I)c(C(=O)N(CCC(=O)O)c2ccccc2)c1I,-0.572% [at 42.5 µM],
CCCOc1ccc(S(=O)(=O)N2CCN(CC)CC2)cc1-c1nc2c(CC)n(Cc3ccccn3)nc2c(=O)[nH]1,-13%,
CCCCCCCCCCCCCCCCBr,2.84% [at 19 µM],
CN(C(=O)C(Cl)Cl)c1ccc(OC(=O)c2ccco2)cc1,12.1% [at 42.5 µM],
CC1(C)O[C@@H]2C[C@H]3[C@@H]4CCC5=CC(=O)C=C[C@]5(C)[C@H]4[C@@H](O)C[C@]3(C)[C@]2(C(=O)CO)O1,-7.92% [at 42.5 µM],
CC(C)c1nnc2ccc(-c3ocnc3-c3cc(F)ccc3F)cn12,0.893%,
COCc1c(C(C)C)nc(C(C)C)c(/C=C/[C@@H](O)C[C@@H](O)CC(=O)O)c1-c1ccc(F)cc1,,298 nM (active) and 1.08 µM (active)
